Structures can show the parent of a compound that is named as a salt. ± gives the uncertainty stated by the source.
Tested on: FLX1
Assay: cell viability z-score within plate (CellTiter-Glo), mean of 3 biological replicates; higher = higher viability relative to plate (less growth inhibition)
Details: 2 µM; time (hr): 120
Experimental: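 FLX1 fibrolamellar carcinoma cells (DNAJB1-PRKACA fusion), 600 cells/well in 384-well plates, treated with a Selleck kinase inhibitor library (L1200) at 2 uM for 5 days (120 hr); viability by CellTiter-Glo. A z-score was computed within each plate and averaged over three biological replicates.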

**Q.** Cn1cnc(N)c2ncnc1-2 [3-Methyladenine (3-MA)] was tested. Which “cell viability z-score within plate” value did it give?
**A.** 0.219 ± 0.67

**Q.** CCC(=O)Nc1cccc(Oc2nc(Nc3ccc(N4CCN(C)CC4)cc3OC)ncc2Cl)c1 was tested. Which “cell viability z-score within plate” value did it give?
**A.** 0.708 ± 0.11

**Q.** O=C1NCCc2[nH]c(-c3ccncc3)cc21 was tested. Which “cell viability z-score within plate” value did it give?
**A.** 0.309 ± 0.59

**Q.** COc1c(C)c(C(=O)c2ccc(N)c(C(=O)O)c2)n2ccccc12 was tested. Which “cell viability z-score within plate” value did it give?
**A.** 0.661 ± 0.44

**Q.** For C=CC(=O)Nc1cccc(Nc2nc(Nc3ccc(OCCOC)cc3)ncc2F)c1, which “cell viability z-score within plate” value is on record?
**A.** -0.411 ± 0.22

**Q.** Which “cell viability z-score within plate” value does the source give for CN1CCCN(C(=O)c2cccc(-c3ccc(/C=C4/C(=O)Nc5ccc(Cl)cc54)o3)c2)CC1 here?
**A.** 0.408 ± 0.47

**Q.** For C=CC(=O)Nc1cccc(Nc2nc(Nc3ccc(Oc4ccnc(C(=O)NC)c4)cc3)ncc2F)c1, which “cell viability z-score within plate” value is on record?
**A.** 0.519 ± 0.21

Tested on: FLX1 + dox-induced PRKAR1A G325D
Assay: difference in log2 fold change of viability vs plate median (dox-induced PRKAR1A G325D minus uninduced); higher = compound less effective when PKA is inhibited
Details: concentration: not stated (2 or 5 uM); 5 days
Experimental: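 For each plate a log2 fold change vs the plate median was derived, and the values without dox were subtracted from those with dox, averaged over three biological replicates.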

**Q.** Which “difference in log2 fold change of viability” value (“difference in log2 fold change” for short) does the source give for C[C@@]1(C(=O)Nc2ccc(F)nc2)CCCN1c1nc(Nc2cc(C3CC3)n[nH]2)c2cccn2n1 here?
**A.** -1.23

**Q.** With N=C(N)NC(=N)NCCc1ccccc1 [Phenformin HCl] as the molecule, how does the “difference in log2 fold change” value read?
**A.** -0.0569

**Q.** Which “difference in log2 fold change” value does the source give for CN1CCN(S(=O)(=O)c2ccc(-c3cnc(N)c(C(=O)Nc4cccnc4)n3)cc2)CC1 here?
**A.** -0.529

**Q.** Which “difference in log2 fold change” value does the source give for COc1cc2c(Oc3ccc4[nH]c(C)cc4c3F)ncnc2cc1OCCCN1CCCC1 [Cediranib (AZD2171)] here?
**A.** 0.58

**Q.** For COc1cc(Nc2ncc(F)c(Nc3ccc4c(n3)N(COP(=O)(O)O)C(=O)C(C)(C)O4)n2)cc(OC)c1OC [Fostamatinib (R788)], which “difference in log2 fold change” value is on record?
**A.** -0.76

**Q.** For Cn1cnc(N)c2ncnc1-2 [3-Methyladenine (3-MA)], which “difference in log2 fold change” value is on record?
**A.** 0.548

**Q.** For O=C(Cc1ccc(-c2ccc(OCCN3CCOCC3)cc2)cn1)NCc1ccccc1, which “difference in log2 fold change” value is on record?
**A.** 0.213

**Q.** How did the “difference in log2 fold change” value turn out when N#Cc1c(NC(=O)c2cccc3ccccc23)sc2c1CCCC2 [JNK Inhibitor IX] was run?
**A.** 0.317

**Q.** Which “difference in log2 fold change” value does the source give for CCC(=O)Nc1cccc(Oc2nc(Nc3ccc(N4CCN(C)CC4)cc3OC)ncc2Cl)c1 here?
**A.** -0.831

**Q.** Which “difference in log2 fold change” value does the source give for Cc1cc(Nc2cc(N3CCN(C)CC3)nc(Sc3ccc(NC(=O)C4CC4)cc3)n2)n[nH]1 [Tozasertib (VX-680, MK-0457)] here?
**A.** -0.00164

**Q.** Which “difference in log2 fold change” value does the source give for COc1cc2nccc(Oc3ccc(NC(=O)NC4CC4)c(Cl)c3)c2cc1C(N)=O [Lenvatinib (E7080)] here?
**A.** -0.0902

**Q.** With Cc1ccc(S(=O)(=O)/C=C/C#N)cc1 as the molecule, how does the “difference in log2 fold change” value read?
**A.** -0.118

**Q.** For Cn1cc(/C=C2\C(=O)Nc3cccnc32)c2ccccc21, which “difference in log2 fold change” value is on record?
**A.** 0.00477

**Q.** For O=C1NCCc2[nH]c(-c3ccncc3)cc21, which “difference in log2 fold change” value is on record?
**A.** 0.179

**Q.** How did the “difference in log2 fold change” value turn out when Cc1ccc(Nc2nccc(N(C)c3ccc4c(C)n(C)nc4c3)n2)cc1S(N)(=O)=O [Pazopanib] was run?
**A.** 0.0453

**Q.** For O=C1NC(=O)/C(=C/c2ccc3c(c2)OC(F)(F)O3)S1, which “difference in log2 fold change” value is on record?
**A.** -0.0198

**Q.** How did the “difference in log2 fold change” value turn out when FC(F)(F)c1ccc(/C=C/c2nc(COc3ccc(CCCCn4ccnn4)cc3)co2)cc1 [Mubritinib (TAK 165)] was run?
**A.** 0.102

**Q.** With COc1cc2ncnc(Oc3ccc(CC(=O)Nc4cnn(C(C)C)c4)cc3)c2cc1OC as the molecule, how does the “difference in log2 fold change” value read?
**A.** -0.126

**Q.** N#C/C(=C(/N)Sc1ccc(N)cc1)c1ccccc1C(F)(F)F was tested. Which “difference in log2 fold change” value did it give?
**A.** 0.1

**Q.** How did the “difference in log2 fold change” value turn out when CNC(=O)c1cc(Oc2ccc(NC(=O)Nc3ccc(Cl)c(C(F)(F)F)c3)cc2)ccn1 [Sorafenib Tosylate] was run?
**A.** -0.44

**Q.** How did the “difference in log2 fold change” value turn out when Oc1cc(O)cc(/C=C/c2ccc(O)c(O)c2)c1 [Piceatannol] was run?
**A.** -0.236

**Q.** Which “difference in log2 fold change” value does the source give for C[S+]([O-])c1ccc(-c2nc(-c3ccc(F)cc3)c(-c3ccncc3)[nH]2)cc1 (stereo not given) here?
**A.** -0.00802

**Q.** How did the “difference in log2 fold change” value turn out when N[C@@H]1CCCN(c2c(/C=C3\SC(=O)NC3=O)cccc2-c2ccccc2)C1 was run?
**A.** 0.132

**Q.** For COc1c(C)c(C(=O)c2ccc(N)c(C(=O)O)c2)n2ccccc12, which “difference in log2 fold change” value is on record?
**A.** 0.093

**Q.** For O=C(NCCCNc1nc(Nc2cccc(NC(=O)N3CCCC3)c2)ncc1I)c1cccs1, which “difference in log2 fold change” value is on record?
**A.** 0.621

**Q.** Cc1ccc(C(=O)Nc2ccc(CN3CCN(C)CC3)c(C(F)(F)F)c2)cc1C#Cc1cnc2[nH]ncc2c1 [GZD824 Dimesylate] was tested. Which “difference in log2 fold change” value did it give?
**A.** 0.11

**Q.** Which “difference in log2 fold change” value does the source give for C[C@]1(O)C[C@@H](c2nc(-c3ccc4ccc(-c5ccccc5)nc4c3)c3c(N)nccn32)C1 [Linsitinib (OSI-906)] here?
**A.** 0.468

**Q.** For C=CC(=O)Nc1cccc(Nc2nc(Nc3ccc(OCCOC)cc3)ncc2F)c1, which “difference in log2 fold change” value is on record?
**A.** -0.726

**Q.** For Cc1ccc(Nc2nccc(N(C)c3ccc4c(C)n(C)nc4c3)n2)cc1S(N)(=O)=O, which “difference in log2 fold change” value is on record?
**A.** -0.0987

**Q.** How did the “difference in log2 fold change” value turn out when CCN1CCN(Cc2ccc(-c3cc4c(N[C@H](C)c5ccccc5)ncnc4[nH]3)cc2)CC1 was run?
**A.** -0.338

**Q.** How did the “difference in log2 fold change” value turn out when CN(C)Cc1cccc(N=C(c2ccccc2)c2c(O)[nH]c3cc(C(=O)N(C)C)ccc23)c1 was run?
**A.** 0.0526

**Q.** Which “difference in log2 fold change” value does the source give for Oc1ccc(-c2nc(-c3ccc(F)cc3)c(-c3ccncc3)[nH]2)cc1 here?
**A.** 0.0143

**Q.** With CN1CCCN(C(=O)c2cccc(-c3ccc(/C=C4/C(=O)Nc5ccc(Cl)cc54)o3)c2)CC1 as the molecule, how does the “difference in log2 fold change” value read?
**A.** -0.148

**Q.** CC(C)(O)CC(=O)NCCn1ccc2ncnc(Nc3ccc(Oc4cccc(C(F)(F)F)c4)c(Cl)c3)c21 was tested. Which “difference in log2 fold change” value did it give?
**A.** -0.173

**Q.** For Cc1cc(NC(=O)c2cccc(NC(=O)/C=C/CN(C)C)c2)ccc1Nc1nccc(-c2cccnc2)n1, which “difference in log2 fold change” value is on record?
**A.** -0.217

**Q.** How did the “difference in log2 fold change” value turn out when COc1cc2nccc(Oc3ccc(NC(=O)C4(C(=O)Nc5ccc(F)cc5)CC4)cc3)c2cc1OC was run?
**A.** 0.457

**Q.** For CCN1CCN(Cc2ccc(Nc3ncc(F)c(-c4cc(F)c5nc(C)n(C(C)C)c5c4)n3)nc2)CC1, which “difference in log2 fold change” value is on record?
**A.** -0.0976

**Q.** For C=CC(=O)Nc1cccc(Nc2nc(Nc3ccc(Oc4ccnc(C(=O)NC)c4)cc3)ncc2F)c1, which “difference in log2 fold change” value is on record?
**A.** -0.452
